The experiment in a line: small molecules binding CAG repeat RNA – biochemical, fluorescence, dose response, MedChem round 1, SAR follow-up (AID 743497). Particulars: r(CAG) RNA 1x1 AA loop, TO-PRO-1 displacement fluorescence.

Unmarked numbers belong to inactive results. Active and inactive are the calls of the source.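 Rule for the calls: active = IC50 of 10 µM or lower; inactive = IC50 above 10 µM.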

On to `O=C(/C=C/c1cn(-c2ccccc2)nc1-c1ccccc1)Nc1cc(S(=O)(=O)N2CCCC2)ccc1Cl`, for which the IC50 (commonly the concentration at which inhibition is half-maximal) is greater than 29.9 µM.

Take `O=C(/C=C/c1cn(-c2ccccc2)nc1-c1ccccc1)NCc1ccccc1`: the IC50 is greater than 29.9 µM.

For the compound `COC(=O)c1ccc(NC(=O)/C=C/c2cn(CCC#N)nc2-c2ccc(F)cc2)cc1`, the IC50 was greater than 29.9 µM.

With `COc1ccc(-c2nn(-c3ccccc3)cc2/C=C/C(=O)Nc2ccc(C(=O)O)cc2)cc1`, the IC50 was 1.94 µM (active).

In the case of `NS(=O)(=O)c1ccc(NC(=O)/C=C/c2cn(-c3ccccc3)nc2-c2cccc(Cl)c2)cc1`, the IC50 is greater than 29.9 µM.

As for `COc1ccc(NC(=O)/C=C/c2cn(-c3ccccc3)nc2-c2ccc(OC)cc2)cc1`, the IC50 is greater than 29.9 µM.

In the case of `O=C(/C=C/c1cn(-c2ccccc2)nc1-c1ccccc1)NCCc1c[nH]c2ccccc12`, the IC50 is greater than 29.9 µM.

As to `NC(=O)c1cc(NC(=O)/C=C/c2cn(-c3ccccc3)nc2-c2ccc(F)cc2)c(F)cc1F`, the IC50 was greater than 29.9 µM.

Take `CCN1CCN(C(=O)/C=C/c2cn(-c3ccccc3)nc2-c2ccccc2)CC1`: the IC50 was greater than 29.9 µM.

In the case of `CN(C)C(=O)C1CCN(C(=O)/C=C/c2cn(-c3ccccc3)nc2-c2ccccc2)CC1`, the IC50 is greater than 29.9 µM.

For the compound `CN1CCC(N(C)C(=O)/C=C/c2cn(-c3ccccc3)nc2-c2ccccc2)CC1`, the IC50 was greater than 29.9 µM.

In the case of `N#C/C(=C/c1cn(Cc2ccccc2)nc1-c1cccnc1)C(=O)Nc1ccc(C(=O)O)cc1`, the IC50 is 16 µM.

As to `Cc1ccc(-c2nn(-c3ccccc3)cc2/C=C/C(=O)Nc2ccc(S(N)(=O)=O)cc2)cc1`, the IC50 is 29.1 µM.

Turning to `O=C(/C=C/c1cn(-c2ccccc2)nc1-c1ccccc1)N1CCN(CC(=O)N2CCCC2)CC1`, the IC50 was greater than 29.9 µM.

On to `Cc1c(C(=O)Nc2ccc(S(=O)(=O)Nc3ncccn3)cc2)oc2ccc(F)cc12`, for which the IC50 is greater than 29.9 µM.

As to `CCOC(=O)N1CCC(NC(=O)/C=C/c2cn(-c3ccccc3)nc2-c2ccccc2)CC1`, the IC50 was greater than 29.9 µM.

For the compound `CCN(CC)C(=O)/C=C/c1cn(-c2ccccc2)nc1-c1ccccc1`, the IC50 is greater than 29.9 µM.

As to `CN(C)CCCNC(=O)/C=C/c1cn(-c2ccccc2)nc1-c1ccccc1`, the IC50 was greater than 29.9 µM.

For `O=C(/C=C/c1cn(-c2ccccc2)nc1-c1ccccc1)NCCO`, the IC50 is greater than 29.9 µM.

For the compound `Cc1c(C(=O)Nc2ccc(S(=O)(=O)NCCCN3CCOCC3)cc2)oc2ccc(F)cc12`, the IC50 is greater than 29.9 µM.

On to `Cc1ccc(-c2nn(-c3ccccc3)cc2/C=C/C(=O)Nc2cccc(S(N)(=O)=O)c2)cc1`, for which the IC50 is greater than 29.9 µM.

Regarding `CS(=O)(=O)Nc1cc(NC(=O)/C=C/c2cn(-c3ccccc3)nc2-c2ccccc2)ccc1F`, the IC50 was 6.38 µM (active).

As for `O=C(/C=C\c1cn(-c2ccccc2)nc1-c1ccc(F)cc1)Nc1ccc(C(=O)O)cc1`, the IC50 was 2.15 µM (active).

Turning to `COc1ccc(-c2nn(-c3ccccc3)cc2/C=C/C(=O)Nc2cccc(NC(C)=O)c2)cc1OC`, the IC50 was greater than 29.9 µM.

On to `CC(=O)NS(=O)(=O)c1ccc(NC(=O)/C=C/c2cn(-c3ccccc3)nc2-c2ccccc2)cc1`, for which the IC50 was 1.62 µM (active).

In the case of `O=C(/C=C/c1cn(-c2ccccc2)nc1-c1ccc2ccccc2c1)Nc1ccc(C(=O)O)cc1`, the half-maximal inhibitory concentration (IC50) was 2.18 µM (active).

Regarding `CCN(c1ccccc1)S(=O)(=O)c1ccc(NC(=O)c2oc3ccc(F)cc3c2C)cc1`, the IC50 was greater than 29.9 µM.

For the compound `CNC(=O)Cc1ccc(NC(=O)/C=C/c2cn(-c3ccccc3)nc2-c2ccc(F)cc2)cc1`, the IC50 was greater than 29.9 µM.

As to `Cc1c(C(=O)Nc2ccc(S(=O)(=O)N(C)Cc3ccccc3)cc2)oc2ccc(F)cc12`, the IC50 was greater than 29.9 µM.

For the compound `CN1C(=O)/C(=C/c2cn(-c3ccccc3)nc2-c2ccccc2)c2ccccc21`, the IC50 was greater than 29.9 µM.

The record behind these values is PubChem BioAssay AID743497 (The Scripps Research Institute Molecular Screening Center, 2014).
